Test results taken from PubChem BioAssay (NCI).
This is part of a sample that, as a whole, favours compounds with a hit. Of some 83,000 tested, about 20% had one in any assay.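 Activity criterion: percent growth below 10, measured after cells in 96-well plates were exposed to a single compound concentration for 48 hours.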 A number with no mark means an inactive call. Calls of active or inactive are those of the source.

test system: NCI-H226 lung; test: NCI-60 one-dose screen, 48 h (100 = growth as untreated, 0 = no growth, -100 = all killed); conditions: 10 µM unless noted

Row | SMILES | growth [%]
1 | N=C(N)c1ccc(OCCSCCOc2ccc(C(=N)N)cc2)cc1 | 58.8
2 | Fc1ccc(/C=C/[C@@H]2C[C@@H](F)CCO2)cc1 | 101
3 | COC(=O)[C@@]12CC=C(C)[C@]3(C[C@H](c4ccoc4)OC3=O)[C@H]1C=C[C@@H](O)[C@@]2(O)C(=O)OC | 116
4 | O=c1oc2c(cc1-c1ccccc1)c(=O)[nH]c1ccccc12 | 102
5 | COc1ccc(C/C(C)=C(\c2ccc(O)cc2)c2ccc(OCCN3CCCCC3)cc2)cc1 | 103
6 | CNC(=O)c1cc(Oc2ccc3c(c2)sc2nc(-c4ccc(NC(=O)[C@@H](NC(=O)OC)C(C)C)cc4)cn23)ccn1 | 56.9
7 | Nc1[nH]nc2nc(-c3ccccc3)n3c4ccccc4nc3c12 | 95.6
8 | N#Cc1ccccc1-c1ccc(CN2C(=O)S/C(=C\c3ccc(Br)cc3)C2=O)cc1 | 86.9
9 | C=C1CC[C@@H]2C(C)(C)[C@H](O)CC[C@@]2(C)[C@@H]1COc1ccc2ccc(=O)oc2c1 | 28.5
10 | COc1cc2ncnc(Nc3ccc(S(=O)(=O)Nc4nccs4)cc3)c2cc1OCCCN1CCCC1 | 105
11 | Cc1cc(O)c(=O)cc2c1C[C@H]1CC(C)(C)/C=C/C[C@]3(C)Oc4cc(=O)c(O)cc(C)c4C[C@H]3C[C@H](O)[C@@]1(C)O2 | 11.9
12 | COc1ccc2[nH]cc(-c3nonc3-c3c[nH]c4ccc(Br)cc34)c2c1 | 74.8
13 | COc1cc2c(c(OC)c1OC)C(=O)CC(c1cccc(C(=O)Nc3ccccc3Br)c1)O2 (stereo not given) | 86
14 | NS(=O)(=O)c1ccc(C(=O)N=Nc2c(O)[nH]c3ccc(Cl)cc23)cc1 | 103
15 | CCCN(CCSSCCNc1nc(N(C)O)nc(N(C)O)n1)c1nc(N(C)O)nc(N(C)O)n1 | 82.6

test system: NCI-H322M lung; test: as above; conditions: 10 µM unless noted

Row | SMILES | growth
16 | CC/C(=C(\c1ccc(Cl)cc1)c1ccc(OCCN2CCCCC2)cc1)c1ccc(O)cc1 | 70.1%
17 | CCOC(=O)c1[nH]cc2c1CCc1sc(Nc3ccccn3)nc1-2 | 96%
18 | COc1cc(-c2ccc(-c3ccc(C(=N)N)cc3)s2)cc(OC)c1OC | 73.2%
19 | CN(C)c1ccc([C@@H](C(=O)Nc2cccc([N+](=O)[O-])c2)N(C(=O)c2cc3ccccc3[nH]2)c2cccc([N+](=O)[O-])c2)cc1 | 95%
20 | Cc1cccc(NC(=O)N/C(N)=N/c2nc3ccccc3s2)c1 | 47.7%
21 | CN(C)c1ccc(/C=N\NC(=O)c2ccc3nc(-c4ccc(Cl)cc4)[nH]c3c2)cc1 | 77.6%
22 | C=C1SC(=Nc2ccccc2Cl)N(C(=O)c2sc3ccccc3c2Cl)C1(C)C | 65.9%
23 | CC[C@@H](C(=O)[C@@H](C)[C@@H](O)[C@H](C)[C@@H]1O[C@@H]([C@@H](CC)C(=O)ONC(=O)c2ccccc2O)CC[C@@H]1C)C1O[C@]2(C=CC(=O)[C@]3(CC[C@@](C)([C@H]4CC[C@](O)(CC)[C@H](C)O4)O3)O2)[C@H](C)C[C@@H]1C (stereo not given in full) | 70%
24 | Cc1ccc(NC(=O)c2cc3ccccc3cc2O)c(C)c1 | 94.4%
25 | CCN(CC)CCOc1ccc2c(-c3ccccc3)c(-c3ccc(OC)cc3)c(=O)oc2c1 | 122%
26 | CCOC(=O)C1=C(CC(O)c2ccc(OC)cc2OC)NC(=O)NC1c1ccccc1 (stereo not given) | 104%
27 | COc1nc(/C=C\Nc2ccc3c(c2)OCCOCCOCCOCCO3)nc(OC)n1 | 90.5%
28 | Cc1c(O)cc(-c2cnc(N/N=C/c3ccccc3)s2)c(O)c1C | 97.6%
29 | CCCCO[C@@H]1C=C2[C@H]3CC(C)(C)C(=O)C[C@]3(C(=O)O[C@@H]3O[C@H](CO[C@@H]4O[C@H](CO)[C@@H](OC5OC(C)C(O)C(O)C5O)[C@H](O)[C@H]4O)[C@@H](O)[C@H](O)[C@H]3O)CC[C@@]2(C)[C@]2(C)CC[C@H]3C(C)(C)C(=O)CC[C@]3(C)[C@@H]12 (stereo not given in full) | 84.3%
30 | O=CN1N=C(c2cccc(Nc3ccnc4cc(Cl)ccc34)c2)CC1c1ccc(Cl)cc1 (stereo not given) | 59.6%
31 | CCCCCCCCn1ccc2cc(NC(=O)CN3CCN(c4cc(C)nc(Cl)n4)CC3)ccc21 | 89.5%
32 | O=C1Nc2ccccc2/C1=N/N1C(=O)CN(CCCl)C1=O | 101%
33 | CCOc1ccc(/C=C/C(=O)c2cccc(OCCCOc3cccc(C(=O)/C=C/c4ccc(OCC)cc4)c3)c2)cc1 | 84.5%
34 | C=C1C(=O)O[C@H]2[C@H]1CC/C(COC(=O)NCc1ccc(Cn3c(=O)sn(-c4ccc(I)cc4)c3=O)cc1)=C\CC[C@@]1(C)O[C@@H]21 | 101%
35 | O=C1/C(=C/c2c[nH]c(=O)[nH]c2=O)SC(=S)N1Cc1ccccc1 | 95.1%

Row | SMILES | growth
36 | Nc1nc(N(Cc2ccccc2)c2ccccc2)c2cn[nH]c2n1 | 94.2%
37 | CC(C)NS(=O)(=O)/N=C1\NC(=O)NC1=C(Cl)Cl | 103%
38 | COc1cc2c(cc1OCCCN1CCN(C(=S)SCCC(C#N)(c3ccccc3)c3ccccc3)CC1)N=C[C@@H]1CCCN1C2=O | -62.2% (active)
39 | O=c1cc(CP(=O)(O)O)c2cc(O)c(-c3ccccc3)cc2o1 | 101%
40 | O=S(=O)(Nc1ccc2ccccc2c1)c1ccc(-c2cnc(C3CC3)o2)cc1 | 48.7%
41 | N=C(N)c1ccc(OCCSCCOc2ccc(C(=N)N)cc2)cc1 | 78.3%
42 | Fc1ccc(/C=C/[C@@H]2C[C@@H](F)CCO2)cc1 | 82.1%
43 | COC(=O)[C@@]12CC=C(C)[C@]3(C[C@H](c4ccoc4)OC3=O)[C@H]1C=C[C@@H](O)[C@@]2(O)C(=O)OC | 88.7%
44 | O=c1oc2c(cc1-c1ccccc1)c(=O)[nH]c1ccccc12 | 104%
45 | COc1ccc(C/C(C)=C(\c2ccc(O)cc2)c2ccc(OCCN3CCCCC3)cc2)cc1 | 93.8%
46 | CNC(=O)c1cc(Oc2ccc3c(c2)sc2nc(-c4ccc(NC(=O)[C@@H](NC(=O)OC)C(C)C)cc4)cn23)ccn1 | 107%
47 | Nc1[nH]nc2nc(-c3ccccc3)n3c4ccccc4nc3c12 | 93%
48 | N#Cc1ccccc1-c1ccc(CN2C(=O)S/C(=C\c3ccc(Br)cc3)C2=O)cc1 | 101%
49 | C=C1CC[C@@H]2C(C)(C)[C@H](O)CC[C@@]2(C)[C@@H]1COc1ccc2ccc(=O)oc2c1 | 92.4%
50 | COc1cc2ncnc(Nc3ccc(S(=O)(=O)Nc4nccs4)cc3)c2cc1OCCCN1CCCC1 | 103%
51 | Cc1cc(O)c(=O)cc2c1C[C@H]1CC(C)(C)/C=C/C[C@]3(C)Oc4cc(=O)c(O)cc(C)c4C[C@H]3C[C@H](O)[C@@]1(C)O2 | 24.3%
52 | COc1ccc2[nH]cc(-c3nonc3-c3c[nH]c4ccc(Br)cc34)c2c1 | 50.5%
53 | COc1cc2c(c(OC)c1OC)C(=O)CC(c1cccc(C(=O)Nc3ccccc3Br)c1)O2 (stereo not given) | 98.1%
54 | NS(=O)(=O)c1ccc(C(=O)N=Nc2c(O)[nH]c3ccc(Cl)cc23)cc1 | 104%
55 | CCCN(CCSSCCNc1nc(N(C)O)nc(N(C)O)n1)c1nc(N(C)O)nc(N(C)O)n1 | 44.5%
